This is an account of results in PubChem BioAssay.

Active and inactive are the calls of the source.

In experiment [1] the test system is Plasmodium falciparum Sir2 (PF13_0152, Sir2A). As to the kind of experiment: pfSir2 binders on small-molecule microarrays, primary screen, biochemical, small-molecule microarray, 635 nm fluorescence (AID 1098).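 Further: score merges spot fluorescence intensity with its signal-to-noise ratio.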 The note with it: small-molecule microarray binding, fluorescence 635 nm; higher = more signal.
A short description of experiment [2]: small-molecule microarray binders of probe aDKK1, primary screen, biochemical, biotinylated probe, 635/667 nm fluorescence (AID 1099).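 Further: score merges 667nm spot fluorescence with signal to noise across triplicate slides; reference of the scale not given here.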 To be noted: higher = more signal.
Experiment [3] in a line: small-molecule microarray binders of probe aCHRDL2, primary screen, biochemical, biotinylated probe, 635/667 nm fluorescence (AID 1100). To be noted: higher = more signal.
Experiment [4] can be described thus: splicing luciferase reporter signal modulators, primary screen, spliceosome inhibition project, cell-based, HEK293, splice +/- reporter (AID 1101).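 Further: HEK293 cells carrying a splicing-competent luciferase reporter gene; test concentration not given here.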 The note with it: luminescence, 24 h, higher = more signal, called active from +8 up or from −8 down. In general terms: In a reporter assay the amount or activity of a reporter protein is the signal.
Experiment [5] has as its target Fibroblast growth factor 10 (Homo sapiens) (UniProt O15520). As to the kind of experiment: FGF10 binders on small-molecule microarrays, primary screen, biochemical, small-molecule microarray, 635 nm fluorescence (AID 1102). To be noted: FGF10 binding, fluorescence 635 nm, higher = more signal.
Experiment [6] deals with glycogen synthase kinase-3 (GSK3A per assay name; protocol says GSK3B). The experiment in a line: GSK3 binders on small-molecule microarrays, primary screen, biochemical, small-molecule microarray, 635 nm fluorescence, GSK3A (AID 1103). Further: the record names both GSK3A and GSK3B. The note with it: small-molecule microarray binding, fluorescence 635 nm; higher = more signal.
The target in experiment [7] is Epidermal growth factor receptor (Homo sapiens) (UniProt P00533). As to the kind of experiment: EGFR binders on small-molecule microarrays, primary screen, biochemical, small-molecule microarray, 635 nm fluorescence (AID 1104).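 Further: score merges 667 nm emission intensity with spot signal to noise over triplicate slides.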 The note with it: EGFR binding, higher = more signal.
Chain of Epidermal growth factor receptor (Homo sapiens) (P00533 whole entry, looked up): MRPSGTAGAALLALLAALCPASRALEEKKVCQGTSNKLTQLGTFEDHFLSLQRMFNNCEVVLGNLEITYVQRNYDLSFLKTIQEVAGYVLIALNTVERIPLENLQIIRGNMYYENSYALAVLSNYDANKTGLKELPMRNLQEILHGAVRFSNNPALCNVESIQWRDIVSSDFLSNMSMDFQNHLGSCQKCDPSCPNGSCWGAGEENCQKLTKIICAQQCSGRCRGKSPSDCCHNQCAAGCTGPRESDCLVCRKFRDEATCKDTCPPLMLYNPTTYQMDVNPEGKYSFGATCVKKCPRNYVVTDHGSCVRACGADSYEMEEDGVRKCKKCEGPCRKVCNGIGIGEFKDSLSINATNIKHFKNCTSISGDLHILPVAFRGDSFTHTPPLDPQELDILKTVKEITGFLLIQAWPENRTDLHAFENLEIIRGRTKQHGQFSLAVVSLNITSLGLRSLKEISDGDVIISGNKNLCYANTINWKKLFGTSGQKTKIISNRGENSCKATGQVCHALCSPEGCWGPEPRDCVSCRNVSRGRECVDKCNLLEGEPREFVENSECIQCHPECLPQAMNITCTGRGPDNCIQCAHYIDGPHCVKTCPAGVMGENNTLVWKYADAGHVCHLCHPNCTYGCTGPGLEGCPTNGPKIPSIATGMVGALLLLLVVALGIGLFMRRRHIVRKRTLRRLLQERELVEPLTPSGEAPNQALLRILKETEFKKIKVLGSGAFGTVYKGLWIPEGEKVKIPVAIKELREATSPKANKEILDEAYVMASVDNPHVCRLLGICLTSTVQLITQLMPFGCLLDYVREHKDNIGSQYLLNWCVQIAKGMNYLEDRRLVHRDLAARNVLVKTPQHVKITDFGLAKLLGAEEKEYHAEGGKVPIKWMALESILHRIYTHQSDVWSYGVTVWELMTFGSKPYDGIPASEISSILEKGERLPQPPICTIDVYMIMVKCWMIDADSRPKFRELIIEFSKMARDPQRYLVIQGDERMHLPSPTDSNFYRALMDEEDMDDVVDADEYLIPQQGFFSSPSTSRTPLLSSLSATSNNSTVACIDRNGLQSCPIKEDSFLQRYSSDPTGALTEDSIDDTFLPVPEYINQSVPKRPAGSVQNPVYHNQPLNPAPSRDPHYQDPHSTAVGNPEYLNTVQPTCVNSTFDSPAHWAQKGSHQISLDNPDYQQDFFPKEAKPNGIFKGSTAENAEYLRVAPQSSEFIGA
Experiment [8] concerns the target Follistatin-related protein 3 (Homo sapiens) (UniProt O95633). The experiment in a line: FSTL3 binders on small-molecule microarrays, primary screen, biochemical, small-molecule microarray, 635 nm fluorescence (AID 1105).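 Further: score merges emission near 667 nm and signal to noise per printed spot across three slides.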 To be noted: FSTL3 binding, higher = more signal.
Experiment [9] has as its target Dickkopf-related protein 1 (Homo sapiens) (UniProt O94907). The experiment in a line: DKK1 binders on small-molecule microarrays, primary screen, biochemical, small-molecule microarray, 635 nm fluorescence scan (AID 1106).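 Further: score merges emission near 667 nm with signal to noise over three replicate slides.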 To be noted: DKK1 binding, higher = more signal.
The test system of experiment [10] is Inhibin beta A chain (activin A). The experiment in a line: INHBA (activin A) binders on microarrays, primary screen, biochemical, small-molecule microarray, 635 nm fluorescence scan (AID 1107).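 Further: mouse activin A protein probed at 4.33 µg/mL on printed slides; score merges bound-protein fluorescence near 667 nm with spot signal-to-noise.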 To be noted: small-molecule microarray binding, higher = more signal.

Chain of Fibroblast growth factor 10 (Homo sapiens) (O15520 whole entry, looked up): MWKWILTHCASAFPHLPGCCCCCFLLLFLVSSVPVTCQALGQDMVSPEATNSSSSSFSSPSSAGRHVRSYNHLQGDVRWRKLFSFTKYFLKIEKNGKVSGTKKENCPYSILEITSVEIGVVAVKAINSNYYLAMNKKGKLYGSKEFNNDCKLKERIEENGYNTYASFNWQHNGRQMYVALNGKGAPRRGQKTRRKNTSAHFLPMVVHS
Chain of Follistatin-related protein 3 (Homo sapiens) (O95633 whole entry, looked up): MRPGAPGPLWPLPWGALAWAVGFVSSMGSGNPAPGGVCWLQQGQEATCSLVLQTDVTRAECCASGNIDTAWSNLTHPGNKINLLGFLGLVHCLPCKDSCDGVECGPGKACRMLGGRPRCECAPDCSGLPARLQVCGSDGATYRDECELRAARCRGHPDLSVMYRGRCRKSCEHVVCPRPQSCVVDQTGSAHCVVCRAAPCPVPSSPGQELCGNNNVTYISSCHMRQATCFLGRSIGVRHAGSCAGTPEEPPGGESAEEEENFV
Chain of Dickkopf-related protein 1 (Homo sapiens) (O94907 whole entry, looked up): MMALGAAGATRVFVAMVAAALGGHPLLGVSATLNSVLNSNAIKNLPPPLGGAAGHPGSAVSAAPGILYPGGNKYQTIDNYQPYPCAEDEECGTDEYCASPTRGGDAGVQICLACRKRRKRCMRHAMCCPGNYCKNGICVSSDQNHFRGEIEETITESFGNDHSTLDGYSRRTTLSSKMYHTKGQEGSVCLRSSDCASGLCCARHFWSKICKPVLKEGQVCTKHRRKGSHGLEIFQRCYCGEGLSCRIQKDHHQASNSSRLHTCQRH

As to `[N-]=[N+]=Nc1ccccc1[C@@H]1OC(c2ccc(OCCCO)cc2)=N[C@]1(CCS(=O)(=O)c1ccccc1)C(=O)O`, the composite z-score in [1] was 1.25; in experiment [2] it was 0.541; in experiment [3] it was 0.54; in [5] it was 1.11; in experiment [6], 1.29; in experiment [7] it was 0.452. The composite z-score came to 1.44 in experiment [8], 0.227 in [9] and 1.31 in [10]. The z-score in experiment [4] is -1.27 (inactive).

As for `CC(=O)N1Cc2ccccc2C[C@@]2(N=C(c3ccc(OCCCO)cc3)O[C@H]2c2ccccc2)C1=O`, the composite z-score in experiment [1] was determined as 1.54; in experiment [2], 0.927; in experiment [3], 0.82; in experiment [5], 1.16; in experiment [6], 1.09; in experiment [7], 0.361. Also, the values for the composite z-score in experiment [8], in experiment [9] and in [10] were 1.19, 0.653 and 1.03, respectively. Besides, the z-score in experiment [4] was -2.97 (inactive).

Consider `COC(=O)[C@@]1(Cc2ccc(OC)cc2)[C@H]2c3cc(C(=O)N4CCCC4)n(CCN4CCOCC4)c3C[C@H]2CN1C(=O)c1ccccc1`, for which the composite z-score in experiment [1] was found to be 1.25; in experiment [2] it was 2.6; in experiment [3] it was 1.52; in experiment [5], 1.35; in experiment [6], 0.325; in experiment [7], 0.947. Further, the composite z-score in [8] is 0.629; in experiment [9], -0.138; in experiment [10], 0.492. The z-score in experiment [4] was 0.0643 (inactive).

`O=C1C2C=CC(C(O)c3ccc(B(O)O)cc3)N(Nc3ccc([N+](=O)[O-])cc3)C2C(=O)N1c1ccccc1` (stereo not given): the composite z-score in experiment [1] amounted to 0.76; in experiment [2], 0.627; in experiment [3], 0.642; in experiment [5] it was 1.11; in experiment [6], 1.19; in [7], 0.415. The composite z-score in experiment [8] is 0.998; in experiment [9], -0.0757; in experiment [10], 0.0102. For the same compound, in [4], the z-score was 0.98 (inactive).

With `COc1ccc(C(O)C2C=CC3C(=O)N(c4ccccc4)C(=O)C3N2Nc2ccccc2)c2ccccc12` (stereo not given), the composite z-score in experiment [1] is 1; in experiment [2], 0.927; in experiment [3], 0.947; in experiment [5], -0.0394; in experiment [6], 0.0564; in experiment [7], -0.413. In addition, the values for the composite z-score in experiment [8], in experiment [9] and in experiment [10] were 0.165, -0.611 and 1.19, respectively. Besides, in experiment [4], the z-score was 0.66 (inactive).

With `CCN(CC)c1ccc(N2CC=CC34O[C@@H]5/C=C\CCCOC(=O)C5[C@H]3C(=O)N(CCCO)[C@@H]4C2=O)cc1` (stereo not given in full), the composite z-score in experiment [1] is 1.47; in [2], -0.136; in experiment [3] it was 0.808; in experiment [5] it was -1.04; in experiment [6], -0.422; in experiment [7], -1.48. Besides, the figures for the composite z-score in experiment [8], in [9] and in [10] were -0.88, -1.75 and -0.222, respectively. Besides, the z-score in experiment [4] was 0.821 (inactive).

As to `O=C1C2C=CC(C(O)c3ccccn3)N(Nc3ccccc3F)C2C(=O)N1c1ccccc1` (stereo not given), the composite z-score in experiment [1] was 0.205; in experiment [2] it was 0.19; in experiment [3], 0.461; in experiment [5], 0.0698; in experiment [6], -0.0392; in [7] it was 0.0563. Further, the composite z-score in [8] was -0.0532; in experiment [9] it was 0.124; in [10] it was 0.926. For the same compound, the z-score in [4] was -0.0196 (inactive).

As to `C=CCC(OC(C)=O)[C@@H]1[C@@H](N(Cc2cc3ccccc3o2)C(=O)c2ccc(C)cc2)c2cc(OCCCO)ccc2N1C(=O)c1ccc(-c2ccccc2)cc1` (stereo not given in full), the composite z-score in experiment [1] was -0.433; in experiment [2] it was -0.228; in [3], 0.118; in [5], 0.161; in experiment [6], -0.291; in [7] it was 0.0009. Moreover, the composite z-score was 0.363 in [8], 0.111 in experiment [9] and 1.32 in [10]. Moreover, in experiment [4], the z-score is -3.23 (inactive).

As to `CC(C)OC(=O)C1=CCC(c2cccc(Cl)c2)O1` (stereo not given), the composite z-score in [1] was 1.58; in experiment [2] it was -0.306; in experiment [3], 0.461; in experiment [5], -1.34; in [6], -0.33; in [7], -1.71. The composite z-score in [8] was -0.715; in experiment [9] it was -2.24; in experiment [10] it was -1.41. For the same compound, in [4], the z-score is -2.49 (inactive).

For the compound `Cc1ccc(S[C@]2(C(=O)NCCN3CCOCC3)CC(=O)N(C3CCCCC3)[C@@H]2c2ccc(CO)cc2)cc1`, the composite z-score is 1.35 in experiment [1]; -0.0443 in experiment [2]; 0.781 in experiment [3]; -0.103 in experiment [5]; 0.606 in [6]; -0.551 in experiment [7]. Moreover, the figures for the composite z-score in [8], in experiment [9] and in experiment [10] were 0.181, -0.55 and 0.602, respectively. In experiment [4], the z-score was 0.114 (inactive).

Consider `CCCNC(=O)[C@@]1(C)c2ccccc2C(=O)N(Cc2cc(C(F)(F)F)cc(C(F)(F)F)c2)[C@H]1c1ccc(CO)cc1`, for which the composite z-score in experiment [1] is 0.0609; in experiment [2], 0.21; in experiment [3], 0.608; in experiment [5], -0.0617; in experiment [6], -0.196; in [7], -0.708. For the same compound, the composite z-score was -0.808 in experiment [8], -0.408 in [9] and -0.605 in experiment [10]. The z-score in experiment [4] was -0.542 (inactive).

For the compound `O=C1C2C=CC(C(O)c3cccc4ccccc34)N(n3cnnc3)C2C(=O)N1Cc1ccccc1` (stereo not given), the composite z-score in experiment [1] was 0.161; in experiment [2], 1.72; in experiment [3], 0.8; in experiment [5] it was 0.975; in experiment [6], -0.181; in [7] it was 0.402. For the same compound, the figures for the composite z-score in experiment [8], in experiment [9] and in experiment [10] were 0.529, -0.13 and 0.668, respectively. The z-score in [4] is 0.228 (inactive).

For `O=C1C2C=CC(C(O)C3CC=CCC3)N(n3cnnc3)C2C(=O)N1Cc1ccccc1` (stereo not given), the composite z-score in experiment [1] is 0.213; in [2], -0.3; in [3] it was 0.348; in experiment [5] it was -0.644; in experiment [6], -0.406; in experiment [7], -1.64. Besides, the composite z-score in experiment [8] is -1; in experiment [9], -0.746; in experiment [10], 0.672. Besides, the z-score in [4] is 0.276 (inactive).

With `O=C(NCC(O)CO)[C@]1(CCS(=O)(=O)c2ccccc2)N=C(c2ccc(OCCCO)cc2)O[C@@H]1c1ccccc1` (stereo not given in full), the composite z-score in [1] is 1.11; in experiment [2], 1.28; in experiment [3], 1.34; in experiment [5], 0.305; in [6], 0.516; in [7], -0.498. The composite z-score in [8] was -0.365; in experiment [9], -0.868; in [10] it was 0.529. For the same compound, the z-score in experiment [4] was 0.833 (inactive).

With `CCCNC(=O)[C@@]1(C)c2ccccc2C(=O)N(Cc2cc(F)cc(C(F)(F)F)c2)[C@H]1c1ccc(CO)cc1`, the composite z-score in experiment [1] was 1.25; in experiment [2], 0.0202; in experiment [3], 0.995; in experiment [5] it was -1.02; in experiment [6], -0.552; in experiment [7], -0.668. In addition, the composite z-score was -0.286 in experiment [8], -1.44 in [9] and -0.496 in [10]. The z-score in [4] is -0.377 (inactive).

As to `O=c1cccc(-c2cccc3ccccc23)o1`, the composite z-score in experiment [1] is 1.06; in experiment [2] it was 0.849; in [3], 1.23; in [5], -0.52; in experiment [6] it was -0.274; in experiment [7] it was -1.18. Moreover, the composite z-score in experiment [8] is -0.218; in [9] it was -0.951; in [10], 1.46. Besides, the z-score in experiment [4] is 0.873 (inactive).

As to `[N-]=[N+]=NCc1ccccc1C[C@]1(C(=O)NCC(O)CO)COC(c2ccc(OCCCO)cc2)=N1` (stereo not given in full), the composite z-score in experiment [1] was 1.08; in experiment [2], 1.22; in experiment [3] it was 1.5; in experiment [5], -0.0207; in experiment [6], -0.493; in experiment [7] it was -1.13. Also, the composite z-score in [8] is 0.324; in [9] it was -0.372; in experiment [10], 0.462. The z-score in experiment [4] was 1.1 (inactive).

Turning to `COc1ccc(C#Cc2ccc3c(c2)[C@]2(C(=O)N3)[C@H](C(=O)N3CCN(c4ncccn4)CC3)[C@H]3C(=O)O[C@H](c4ccccc4)[C@H](c4ccccc4)N3[C@@H]2c2ccc(O)cc2)cc1`, the composite z-score was 0.707 in experiment [1]; -0.015 in experiment [2]; 0.612 in experiment [3]; 0.557 in [5]; 0.967 in experiment [6]; 0.366 in experiment [7]. The composite z-score in [8] worked out at 0.743; in [9] it was 0.353; in [10], 0.536. Further, the z-score in [4] was -0.73 (inactive).
